Assay results published in the supplement of paper PMC6763611.

Each compound was assayed on Plasmodium falciparum NF54 (assay: growth inhibition relative to untreated control; higher = more inhibition). Conditions: 1 µM; MM + chorismate end-products (CM screening medium); 72 h.
In short: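 In dark 96-well half-area plates, each well held 100 μL of P. falciparum NF54 ring-stage culture at 1% parasitemia and 1% hematocrit. The cultures received a single test-compound dose of 5 μM or 1 μM and were kept at 37 °C for 72 h, in minimal RPMI either plain or enriched with folate (2.2 μM), pABA (7.3 μM), pHBA (7.3 μM), tyrosine (111 μM), phenylalanine (90 μM) and tryptophan. SYBR Green staining gave growth inhibition, expressed against untreated wells, with uninfected erythrocytes serving as the background.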
`COc1cc(NC(C)CCCN)c2ncccc2c1` (stereo not drawn) was tested, and the growth inhibition was 51.1%.
For `COc1ccc(C2(C(=O)Nc3ccc(Br)cc3)CCCC2)cc1`, the growth inhibition was 15.3%.
`CC(C)(C)c1cc(C(=O)N2CCN(c3nccnc3C#N)CC2)n(Cc2ccccc2)n1` showed a growth inhibition of 73.4%.
Work on `O=C(C(Cc1c[nH]c2ccccc12)NS(=O)(=O)c1ccc(Cl)cc1)N1CCCCC1` (stereo not drawn) yielded a growth inhibition of 58%.
`CC(C)n1nc(-c2cc3c(Cl)cccc3[nH]2)c2c(N)ncnc21` gave a growth inhibition of 50.4%.
With `CC(C)c1ncc(-c2ccncc2)c([C@H]2CC[C@H](CNC(=O)c3cccnc3)CC2)n1` the growth inhibition was 77.1%.
With `COc1cccc(-n2nnnc2S(C)(=O)=O)c1` the growth inhibition was 19.7%.
Work on `O=C(NC1CC1)c1ccc(N2CCOc3ccc(Cl)cc32)s1` yielded a growth inhibition of 91%.
In the case of `COc1ccc(CCN2CCC(NCc3cccc(N(C)C)c3)CC2)cc1`, the growth inhibition is reported as 88.1%.
`O=C(c1ccco1)N(CCCn1ccnc1)c1nc2c(Cl)cccc2s1` was tested, and the growth inhibition was 13.2%.
Work on `NCC(c1cccs1)S(=O)(=O)c1ccccc1` (stereo not drawn) yielded a growth inhibition of 36.2%.
`C[C@H]1COc2c(N3CCN(C)CC3)c(F)cc3c(=O)c(C(=O)O)cn1c23` was tested, and the growth inhibition was 17.1%.
`CCOc1ccc(-c2nc(CNCCc3ccc(F)cc3)cs2)cc1` gave a growth inhibition of 2.22%.
`Cc1cc(Nc2ccc(C(F)(F)F)cc2)n2ccnc2n1` gave a growth inhibition of 97.2%.
`COc1cccn2c(C(=O)N3CCCCC3)c(C(F)(F)F)nc12` showed a growth inhibition of 12.4%.
`COc1cc(C2=NCCN2)cc2cc(-c3ccc(C4=NCCN4)cc3)oc12` gave a growth inhibition of 78%.
Work on `O=C(Nc1cccc(Cl)c1)c1cnc(N2CCN(c3ccncc3)CC2)c(Cl)c1` yielded a growth inhibition of 90.3%.
With `CS(=O)(=O)N1CCC(CCn2nc(Cc3cccc4ccccc34)c3c(N)ncnc32)CC1` the growth inhibition was under 0%.
`Cc1noc(C)c1C(=O)N1CCCC(c2[nH]c3c(C)cccc3c2-c2ccncc2)C1` (stereo not drawn) showed a growth inhibition of 97.7%.
For `CNC1C(OC2C(OC3C(O)C(O)C(N=C(N)N)C(O)C3N=C(N)N)OC(C)C2(O)C=O)OC(CO)C(O)C1O` (stereo not drawn), the growth inhibition was 20.4%.
`COC(=O)c1c(NC(=O)c2cc3ccccc3oc2=O)sc2c1CCN(Cc1ccccc1)C2` was tested, and the growth inhibition was under 0%.
`CC(C)(C)C(=O)N(CCCCCCN1C[C@H](O)[C@@H](O)[C@H](O)[C@H]1CO)C1CCCCCC1` was tested, and the growth inhibition was 28.4%.
`N=C(N)Nc1ccc(-c2ccc(-c3ccc(N=C(N)N)c(Cl)c3)o2)cc1Cl` showed a growth inhibition of 73.6%.
`CC(C)(C)c1cc(C(=O)Nc2cccnc2)cc(C(=O)Nc2cccnc2)c1` was tested, and the growth inhibition was 88.9%.
`Clc1ccc(-n2cc(COc3ccnc4ccccc34)nn2)cc1` gave a growth inhibition of 4.03%.
For `CCc1c(C)nc(-n2nc(C)cc2NC(=O)c2ccccc2SC)[nH]c1=O`, the growth inhibition was 72.1%.
`CC(C)C(C(=O)Nc1ccc(S(=O)(=O)N(C)C)cc1)c1ccc(Cl)cc1` (stereo not drawn) was tested, and the growth inhibition was 96.6%.
`COc1cc(OC)cc(C(=O)NCC2Cc3cc(Cl)cc(-c4ccncc4)c3O2)c1` (stereo not drawn) was tested, and the growth inhibition was 91.9%.
`Cc1ccc2cc(C3NC(=O)c4ccccc4N3)c(Cl)nc2c1` (stereo not drawn) was tested, and the growth inhibition was 86%.
In the case of `O=C(Nc1c(O)cccc1-c1nc2c(C(=O)O)cccc2o1)c1cc(-c2ccccc2)on1`, the growth inhibition is reported as over 100%.
With `C[C@H](C(N)=O)N1CCCC[C@@H]1c1ccc(OCc2cccc(F)c2)cc1` the growth inhibition was 45.1%.
Work on `O=C(c1ccc(NCCO)cc1)C1C[C@H]1c1ccc(Cl)cc1` (stereo partly drawn) yielded a growth inhibition of 71%.
`O[C@@H](c1cc(C(F)(F)F)nc2c(C(F)(F)F)cccc12)[C@H]1CCCCN1` showed a growth inhibition of 94.5%.
`Cc1nn2c(O)c3c(nc2c1-c1ccc(F)cc1)CCCC3` gave a growth inhibition of 11%.
In the case of `CN1CCC(NCc2cccc(-c3ccc(S(=O)(=O)NCc4ccccc4)cc3)c2)CC1`, the growth inhibition is reported as 96.4%.
Compound `COc1cc(CN2CCC3(C=Cc4ccccc43)CC2)cc2c1OCO2` has a growth inhibition of over 100%.
With `O=C(c1cc2ccccc2o1)N1CCN(Cc2ccc3c(c2)OCO3)CC1` the growth inhibition was 15.1%.
`CC(C)(C)[C@H]1CC[C@H](CC2=C(O)C(=O)c3ccccc3C2=O)CC1` was tested, and the growth inhibition was 97.5%.
`CO[C@H]1/C=C\O[C@@]2(C)Oc3c(C)c(O)c4c(O)c(/c(=C/NN5CCN(C)CC5)c(O)c4c3C2=O)=N\C(=O)/C(C)=C\C=C/[C@H](C)[C@H](O)[C@@H](C)[C@@H](O)[C@@H](C)[C@H](OC(C)=O)[C@@H]1C` showed a growth inhibition of 35.5%.

Same assay, conditions: 1 µM; minimal medium (MM); 72 h
Work on `COc1cc(NC(C)CCCN)c2ncccc2c1` (stereo not drawn) yielded a growth inhibition of 54.5%.
For `COc1ccc(C2(C(=O)Nc3ccc(Br)cc3)CCCC2)cc1`, the growth inhibition was 2.06%.
In the case of `CC(C)(C)c1cc(C(=O)N2CCN(c3nccnc3C#N)CC2)n(Cc2ccccc2)n1`, the growth inhibition is reported as over 100%.
In the case of `O=C(C(Cc1c[nH]c2ccccc12)NS(=O)(=O)c1ccc(Cl)cc1)N1CCCCC1` (stereo not drawn), the growth inhibition is reported as 56.9%.
For `CC(C)n1nc(-c2cc3c(Cl)cccc3[nH]2)c2c(N)ncnc21`, the growth inhibition was 16%.
Compound `CC(C)c1ncc(-c2ccncc2)c([C@H]2CC[C@H](CNC(=O)c3cccnc3)CC2)n1` has a growth inhibition of 76%.
With `COc1cccc(-n2nnnc2S(C)(=O)=O)c1` the growth inhibition was 29.5%.
With `O=C(NC1CC1)c1ccc(N2CCOc3ccc(Cl)cc32)s1` the growth inhibition was 82.1%.
Compound `COc1ccc(CCN2CCC(NCc3cccc(N(C)C)c3)CC2)cc1` has a growth inhibition of over 100%.
`O=C(c1ccco1)N(CCCn1ccnc1)c1nc2c(Cl)cccc2s1` gave a growth inhibition of 22.3%.
For `NCC(c1cccs1)S(=O)(=O)c1ccccc1` (stereo not drawn), the growth inhibition was under 0%.
Work on `C[C@H]1COc2c(N3CCN(C)CC3)c(F)cc3c(=O)c(C(=O)O)cn1c23` yielded a growth inhibition of under 0%.
Work on `CCOc1ccc(-c2nc(CNCCc3ccc(F)cc3)cs2)cc1` yielded a growth inhibition of 38.5%.
For `Cc1cc(Nc2ccc(C(F)(F)F)cc2)n2ccnc2n1`, the growth inhibition was 94.6%.
In the case of `COc1cccn2c(C(=O)N3CCCCC3)c(C(F)(F)F)nc12`, the growth inhibition is reported as 15.1%.
With `COc1cc(C2=NCCN2)cc2cc(-c3ccc(C4=NCCN4)cc3)oc12` the growth inhibition was over 100%.
In the case of `O=C(Nc1cccc(Cl)c1)c1cnc(N2CCN(c3ccncc3)CC2)c(Cl)c1`, the growth inhibition is reported as over 100%.
For `CS(=O)(=O)N1CCC(CCn2nc(Cc3cccc4ccccc34)c3c(N)ncnc32)CC1`, the growth inhibition was 24.3%.
In the case of `Cc1noc(C)c1C(=O)N1CCCC(c2[nH]c3c(C)cccc3c2-c2ccncc2)C1` (stereo not drawn), the growth inhibition is reported as 95.3%.
With `CNC1C(OC2C(OC3C(O)C(O)C(N=C(N)N)C(O)C3N=C(N)N)OC(C)C2(O)C=O)OC(CO)C(O)C1O` (stereo not drawn) the growth inhibition was 29.2%.
Compound `COC(=O)c1c(NC(=O)c2cc3ccccc3oc2=O)sc2c1CCN(Cc1ccccc1)C2` has a growth inhibition of 8.51%.
For `CC(C)(C)C(=O)N(CCCCCCN1C[C@H](O)[C@@H](O)[C@H](O)[C@H]1CO)C1CCCCCC1`, the growth inhibition was under 0%.
Work on `N=C(N)Nc1ccc(-c2ccc(-c3ccc(N=C(N)N)c(Cl)c3)o2)cc1Cl` yielded a growth inhibition of over 100%.
`CC(C)(C)c1cc(C(=O)Nc2cccnc2)cc(C(=O)Nc2cccnc2)c1` was tested, and the growth inhibition was 94.2%.
Compound `Clc1ccc(-n2cc(COc3ccnc4ccccc34)nn2)cc1` has a growth inhibition of under 0%.
For `CCc1c(C)nc(-n2nc(C)cc2NC(=O)c2ccccc2SC)[nH]c1=O`, the growth inhibition was 60.2%.
With `CC(C)C(C(=O)Nc1ccc(S(=O)(=O)N(C)C)cc1)c1ccc(Cl)cc1` (stereo not drawn) the growth inhibition was 94.8%.
With `COc1cc(OC)cc(C(=O)NCC2Cc3cc(Cl)cc(-c4ccncc4)c3O2)c1` (stereo not drawn) the growth inhibition was over 100%.
With `Cc1ccc2cc(C3NC(=O)c4ccccc4N3)c(Cl)nc2c1` (stereo not drawn) the growth inhibition was 82.6%.
`O=C(Nc1c(O)cccc1-c1nc2c(C(=O)O)cccc2o1)c1cc(-c2ccccc2)on1` gave a growth inhibition of under 0%.
`C[C@H](C(N)=O)N1CCCC[C@@H]1c1ccc(OCc2cccc(F)c2)cc1` showed a growth inhibition of under 0%.
Work on `O=C(c1ccc(NCCO)cc1)C1C[C@H]1c1ccc(Cl)cc1` (stereo partly drawn) yielded a growth inhibition of 98.1%.
Work on `O[C@@H](c1cc(C(F)(F)F)nc2c(C(F)(F)F)cccc12)[C@H]1CCCCN1` yielded a growth inhibition of 94.9%.
Work on `Cc1nn2c(O)c3c(nc2c1-c1ccc(F)cc1)CCCC3` yielded a growth inhibition of 13.4%.
With `CN1CCC(NCc2cccc(-c3ccc(S(=O)(=O)NCc4ccccc4)cc3)c2)CC1` the growth inhibition was over 100%.
With `COc1cc(CN2CCC3(C=Cc4ccccc43)CC2)cc2c1OCO2` the growth inhibition was under 0%.
`O=C(c1cc2ccccc2o1)N1CCN(Cc2ccc3c(c2)OCO3)CC1` gave a growth inhibition of 12.4%.
`CC(C)(C)[C@H]1CC[C@H](CC2=C(O)C(=O)c3ccccc3C2=O)CC1` was tested, and the growth inhibition was 95.2%.
`CO[C@H]1/C=C\O[C@@]2(C)Oc3c(C)c(O)c4c(O)c(/c(=C/NN5CCN(C)CC5)c(O)c4c3C2=O)=N\C(=O)/C(C)=C\C=C/[C@H](C)[C@H](O)[C@@H](C)[C@@H](O)[C@@H](C)[C@H](OC(C)=O)[C@@H]1C` was tested, and the growth inhibition was 38.2%.
